# Compounds with a hit are over-represented: about 3.4% of the library has one in this group of screens.
# ERa SRC1 pot – enhances coactivator binding to human estrogen receptor alpha | coactivator binding (% of control), % at 25.6 µM | P03372 | 86,000 compounds, 1.3% hits | TR-FRET ERalpha-LBD/SRC-Cy5 coactivator binding, 2 h; 100 = basal binding, no effect; in the data active means activity above about 200%;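 further: binding measured in presence of low estradiol as agonist stimulus; 0% = peptide alone without receptor and 100% = receptor with peptide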
# Target sequence (P03372 whole entry, looked up, the tested form may be a part): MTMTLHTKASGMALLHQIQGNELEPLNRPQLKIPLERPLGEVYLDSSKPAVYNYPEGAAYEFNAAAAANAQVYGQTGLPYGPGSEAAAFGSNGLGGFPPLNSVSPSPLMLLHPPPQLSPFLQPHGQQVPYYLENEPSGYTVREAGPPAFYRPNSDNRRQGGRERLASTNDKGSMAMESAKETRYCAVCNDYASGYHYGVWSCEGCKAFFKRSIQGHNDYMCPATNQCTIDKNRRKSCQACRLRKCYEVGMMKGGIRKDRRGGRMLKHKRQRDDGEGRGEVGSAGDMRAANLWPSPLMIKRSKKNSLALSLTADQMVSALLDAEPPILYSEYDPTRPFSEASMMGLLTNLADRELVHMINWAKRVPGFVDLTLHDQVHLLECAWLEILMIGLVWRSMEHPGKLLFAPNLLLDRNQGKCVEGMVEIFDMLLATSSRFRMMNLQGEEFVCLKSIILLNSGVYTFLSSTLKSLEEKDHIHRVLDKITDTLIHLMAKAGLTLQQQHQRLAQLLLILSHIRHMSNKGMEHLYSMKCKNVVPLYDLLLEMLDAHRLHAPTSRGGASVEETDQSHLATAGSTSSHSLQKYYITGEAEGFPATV
# PTPN22 act – increases human PTPN22 phosphatase activity | recombinant LYP, DiFMUP fluorescence; 0 = plate median, 100 = signal doubled | activation, % at 2 µM | AID 697 | 96,000 compounds, 0.11% hits;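 active means activation at 2 µM above a set limit, the mean plus 5 SD, cut at about 37% in these data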
# FAK inh – inhibitors of human focal adhesion kinase | biochemical FAK kinase activity assay | inhibition, %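 (tested at 7 µM)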 | 97,000 compounds, 0.84% hits; in the data active means inhibition above about 19%;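 further: 0% = DMSO and 100% = reference compound high control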
# ERb SRC1 inh – blocks coactivator binding to human estrogen receptor beta; Q92731; 86,000 compounds, 1.3% hits; inhibition, % at 25.6 µM; TR-FRET ER-beta LBD / SRC1-Cy5 peptide binding; receptor agonist-loaded with 1 µM estradiol; AID 633;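 active means compounds whose percent inhibition of the receptor-coactivator binding signal exceeds about 50% in the single-dose screen, limit read from the data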;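 further: 0% = receptor plus peptide wells without compound and 100% = peptide-only wells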
# PTPN22 inh 2 – inhibitors of human LYP (PTPN22) phosphatase; recombinant LYP catalytic domain, DiFMUP fluorescence; inhibition, % at 2 µM; 96,000 compounds, 0.21% hits;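 active means inhibition at 2 µM at or above a set limit, the screen mean plus 3 SD, cut at about 24% in these data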;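 further: 0% = DMSO with enzyme and 100% = enzyme fully blocked by orthovanadate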
# ERa SRC1 inh – blocks coactivator binding to human estrogen receptor alpha | P03372 | TR-FRET ER-alpha LBD / SRC-1 peptide, estradiol-bound | inhibition, % at 25.6 µM | 86,000 compounds, 1.7% hits; in the data active means inhibition above about 50%;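 further: 0% = receptor plus peptide control and 100% = peptide only without receptor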
# An asterisk follows results filed as active; nt = not tested or not shown; + = active, no number; [ ] = remark or other dose.
SMILES,ERa SRC1 pot,PTPN22 act,FAK inh,ERb SRC1 inh,PTPN22 inh 2,ERa SRC1 inh
C=CCn1c(COc2ccccc2-c2ccccc2)nnc1SCC(=O)NC(=O)NCc1ccco1,91,0,2,7,-1,-2
Cn1c(=O)c2c(ncn2CCCNC2=CC(C)(C)CC(=O)C2)n(C)c1=O,49,-8,1,52*,7,37
COc1cc(NC(=O)Cc2ccc(Cl)cc2)ccc1NC(=O)c1ccco1,113,-6,4,1,6,10
CCn1cc(C(=O)N2CCn3c(nc4ccccc43)C2)c(=O)c2ccc(C)nc21,101,-4,-1,0,4,-2
Cc1nnc(C)n1N1C(=O)c2cccc3cccc(c23)C1=O,107,15,-4,-12,-16,-30
O=C(Nc1ccc(C2CCCCC2)cc1)C1CCN(c2ncccn2)CC1,234*[fluorescence artefact?],nt,nt,30,nt,55*
O=C(CCC(=O)OC(C(=O)c1ccccc1)c1ccccc1)Nc1ccccc1 (configuration not stated),nt,-28,1,nt,24*,nt
COC(=O)CSc1nc2cc(OC)ccc2cc1C#N,129,0,2,-2,0,21
N#Cc1c(N)oc(-c2ccc3c(c2)OCO3)c1-c1ccc2c(c1)OCO2,30,9,3,73*,-10,73*
CCC(=O)Nc1ccc(N2CCN(Cc3ccccc3)CC2)cc1,126,1,-1,-3,3,-12
Cc1cc(C(=O)CSc2nnc(-c3ccccc3)n2Cc2ccc3c(c2)OCO3)c(C)n1C,133,0,3,-1,-2,-4
O=C1c2ccsc2SCCN1Cc1ccc(Cl)cc1,76,11,0,56*[fluorescence artefact?],-7,16
COc1ccccc1/C=C\C=N\n1c(C2CCCCC2)n[nH]c1=S,nt,-22,2,nt,25*,nt
Cc1ccc(NC(=O)c2cc(NC(=O)C3CC=CCC3C(=O)O)ccc2N2CCOCC2)cc1Cl (configuration not stated),96,2,-1,-5,0,-3
CCOC(=O)c1ccc(NC(=O)N2CCc3ccccc32)cc1,241*[fluorescence artefact?],-1,4,4,1,14
O=C(c1ccccc1)N1CCN(c2ncnc3sc4c(c23)CCC4)CC1,94,-6,-1,-2,6,7
CC(C)c1nnc(NC(=O)C2CCN(c3cnccn3)CC2)s1,110,-10,0,-4,8,4
CCC(C)(C)n1nnnc1C(c1cccnc1)N1CCN(c2cccc(C(F)(F)F)c2)CC1 (configuration not stated),98,1,1,-7,-1,-2
Cc1ccc2cc(C)c3nnc(SCC(=O)Nc4nc5c(s4)CCCC5)n3c2c1,nt,-8,2,nt,6,nt
Clc1ccccc1-c1nnc2sc(-c3ccc4c(c3)OCO4)nn12,111,-12,-1,2,15,6
O=C(Nc1nc(-c2ccc(S(=O)(=O)N3CCCCCC3)cc2)cs1)c1cccs1,570*[fluorescence artefact?],-6,-4,-4,1,-33
CCC(=O)N=c1sc2c(C)cc(C)cc2n1CC(=O)OC,128,-7,-3,-11,4,2
Cc1cccc(NC(=O)C2CCN(S(=O)(=O)c3c(C)nn(C)c3C)CC2)n1,114,nt,nt,57*,nt,2
Cc1cc(C(=O)CSc2nc3ccccc3c(=O)n2C)c(C)n1Cc1ccc2c(c1)OCO2,+[fluorescence artefact?],-2,-2,-7,0,-23
Nc1nc(SCc2ccccc2Cl)ns1,100,0,-1,-10,-1,-2
SMILES,ERa SRC1 pot,PTPN22 act,FAK inh,ERb SRC1 inh,PTPN22 inh 2,ERa SRC1 inh
COc1cccc(/C=C2\N=C(c3c(-c4ccccc4)noc3C)OC2=O)c1OC,87,2,-5,39,-5,68*
COC(=O)/C(=C\Nc1ccc(Cl)cc1Cl)NC(=O)c1ccc(Cl)cc1Cl,52,8,2,46,-11,74*[fluorescence artefact?]
CCOC(=O)CSc1n[nH]c(NC(=O)c2cccc(C(F)(F)F)c2)n1,nt,1,-4,nt,1,nt
CC(=O)Nc1ccc(OCC(O)Cn2nc(C)c(Br)c2C)cc1 (configuration not stated),101,11,-1,3,-15,-22
Cc1ccc2oc(-c3ccc(NC(=O)CC(C)C)cc3)nc2c1,225*[fluorescence artefact?],2,3,15,-6,-1
COc1nc(-c2ccccc2)ccc1-c1noc(-c2cccnc2)n1,487*[fluorescence artefact?],-1,11,14,1,29
COc1ccc2c(CC(=O)Nc3c(C)n(C)n(-c4ccccc4)c3=O)coc2c1,nt,-1,-1,nt,-2,nt
CN1CC2(C)CN(C(c3ccccc3)c3ccccc3)CC(C)(C1)C2O (configuration not stated),84,nt,nt,57*,nt,44
O=C(Nc1nc2ccccc2s1)c1cc2c(s1)-c1ccccc1OC2,177,-4,11,46,3,71*
O=C(CSc1nnc2scc(-c3ccc(Cl)cc3)n12)NCc1ccc2c(c1)OCO2,213*,-4,10,0,1,16
COc1ccc(C(=O)CSc2nnc(C3CCCCC3)n2N)c(OC)c1,64,nt,nt,18,nt,68*
CCCC(=O)Nc1ccc2oc(-c3ccncc3)nc2c1,111,-9,1,1,9,6
Cc1cc(N2CCN(Cc3ccccc3)CC2)n2nc(C)c(-c3ccccc3)c2n1,86,1,1,17,-1,8
COc1ccc2c(C)cc(SCC(=O)Nc3c(C)n(C)n(-c4ccccc4)c3=O)nc2c1,95,-46,4,-13,47*,-11
CCCCn1c(NC(=O)CC)c(C#N)c2nc3ccccc3nc21,221*[fluorescence artefact?],-2,2,43,1,72*
COc1cccc(C2=NOC(C(=O)Nc3cccc(C(C)=O)c3)C2)c1OC (configuration not stated),108,4,-2,5,-6,1
COCC(C)n1c(C)cc(C(=O)COC(=O)c2c(C)nn(-c3ccccc3)c2C)c1C (configuration not stated),116,-6,-2,0,5,-6
COc1ccc(C(=O)c2cnc3ccccc3c2-c2ccccc2)cc1,nt,-10,-6,nt,12,nt
COc1cccc(NC2c3ccccc3C(=O)N2Cc2ccco2)c1 (configuration not stated),96,0,6,4,-2,17
O=C(Nc1nc(-c2nc3ccccc3s2)cs1)C1COc2ccccc2O1 (configuration not stated),128,nt,nt,30,nt,68*
COc1nc(-c2ccccc2)ccc1-c1noc(-c2ccc(F)cc2)n1,126,nt,nt,-1,nt,2
COC(=O)c1sccc1NC(=O)Cn1nnc(-c2ccc(C)cc2)n1,212*,-8,6,3,10,14
Cn1nc(CC(=O)Nc2ccc(N3CCN(C(=O)OC(C)(C)C)CC3)cc2)c2ccccc2c1=O,68,nt,nt,39,nt,72*[fluorescence artefact?]
CCCC(=O)NCc1ccc2c(c1)cc(C)n2C,84,7,0,-5,-9,-52
O=C(COC(=O)C1(c2ccc(F)cc2)CCCC1)NC1CC1,nt,5,-5,nt,-5,nt
COC(=O)C(NNc1ccccc1C)(NC(=O)c1ccc(F)cc1)C(F)(F)F (configuration not stated),nt,3,1,nt,0,nt
